Data on 4 molecules can be found in PubChem BioAssay.

Test [1] is described as follows: compounds altering viability of human ES cells (AID 493140; call rule not given here;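 also: cells exposed to compounds for four days before counting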). The conditions noted are these: human embryonic stem cell survival screen; stronger effect = higher value.
A short description of test [2]: P. berghei load reduction in hepatocytes – cell-based, HepG2, luciferase luminescence, HepG2 viability, primary screen (AID 624349; in the data active = parasite load remaining mostly below about 12%, no sharp cut-off; inactive = mostly above about 10%;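 also: 100% = mean of DMSO negative control wells on the same plate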). The conditions noted are these: P. berghei liver stage in HepG2, luciferase luminescence, concentration not given here; parasite load remaining: stronger effect = lower value; viability: measured here: HepG2 viability without parasites.
Test [3] is described as follows: Wnt pathway potentiators raising nuclear beta-catenin – imaging, WNT3A-conditioned medium, mouse C2C12, NPC library, primary screen (AID 1117326; in the data active = nuclear beta-catenin stimulation mostly above about 4.2%, no sharp cut-off; inactive = mostly below about 10%). To be noted: stronger effect = higher value.
Test [4] in a line: stimulators of insulin release from INS-1E, primary screen, cell-based, 5 mM glucose, NPC library (AID 1117329;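 active = compound raises insulin release from rat beta cells at 5 mM glucose, no numeric limit stated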). The conditions noted are these: rat INS-1E insulin secretion, at 10 µM, stronger effect = higher value.
Test [5] can be described thus: growth inhibition of GSK3B-pretreated HCT116 cells – cell-based, CellTiter-Glo, 0.2 to 20 µM (AID 1117336;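 active = compounds lowering colon cancer cell viability after pretreatment blocking the GSK3B kinase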). To be noted: HCT116 viability after GSK3B inhibitor, at 20 µM, stronger effect = higher value. On the technique in general: Cellular ATP, detected with luciferase, serves as a proxy for viable cell number.
A short description of test [6]: inhibition of endothelial tube formation, primary screen, imaging, VEGF stimulated, CD31 staining, tube area, NPC library (AID 1117340;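 active = compound that reduces growth-factor-driven endothelial tube area in a mixed cell culture, no cutoff stated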). To be noted: VEGF-stimulated ADSC/ECFC co-culture, at 10 µM, stronger effect = higher value.
Test [7] is described as follows: GLP1 release stimulators, primary, NCI-H716, NPC library (AID 1117341;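 active = compound raises GLP1 secretion from the human gut endocrine cells, with no numeric limit stated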). The conditions noted are these: NCI-H716 cells, at 10 µM, stronger effect = higher value.
A short description of test [8]: HCT116 colon cancer cell growth inhibition, primary screen, CellTiter-Glo luminescence, NPC library (AID 1117342;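 active = compounds that lower survival of HCT116 colon cancer cells in the luminescence readout, no numeric limit stated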). To be noted: at 20 µM (top of the series).
Test [9] in a line: reduced SW480 viability measured with CellTiter-Glo, NPC library, primary (AID 1117343;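 active = compounds that lower viability of the colon cancer cells in the luminescence readout, with no numeric limit stated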). To be noted: CellTiter-Glo luminescence; at 20 µM (top of the series) unless noted.
Test [10] in a line: NPC library primary testing for decreased DLD-1 cell viability via CellTiter-Glo (AID 1117346;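 active = compounds that lower survival of DLD-1 colon cancer cells in the luminescence readout, no cutoff given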). The conditions noted are these: DLD-1 viability, CellTiter-Glo luminescence; at 20 µM (top of the series).
A short description of test [11]: EMT-state selective cytotoxicity in co-culture – imaging, PC-3E GFP, TEM4-18 mCherry, primary screen (AID 1345086;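 active = compounds killing one labelled cell type while sparing the other, by normalised counts and ratio limits, not self-fluorescent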;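 as to all read-outs here: cells exposed to compound for 72 h before imaging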;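 as to red/green cell ratio (normalised): normalised mesenchymal count divided by normalised epithelial count so high means epithelial killing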). To be noted: PC-3E GFP / TEM4-18 mCherry co-culture, imaging cell counts, at 1 µM; for red/green cell ratio (normalised): actives lie on both sides, counts scaled to control wells, 1 = unselective.
The nature of test [12]: MELAS cybrid and Rieske KO viability enhancers – cell-based, MELAS cybrids, Rieske KO mouse fibroblasts, CellTiter-Glo, primary screen (AID 1508586).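 Also: z relative to plate mean and SD of compound and empty wells.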 The conditions noted are these: low glucose.
The target of test [13] is NAD(+) hydrolase SARM1 (Homo sapiens) (UniProt Q6SZW1). The test is described as follows: blocking NAD cleavage by SARM1 SAM-TIR – cell lysate, NAD-Glo luminescence (AID 1508614;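 active = compound whose remaining NAD level is above about 45 nM, limit read from the data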;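 also: higher remaining NAD means stronger inhibition of SARM1 NADase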). The conditions noted are these: SAM-TIR HEK293T lysate NADase, at 1 µM, stronger effect = higher value.
Test [14] is described as follows: viability loss with induced miR-34 in A549 – imaging, A549 dox-inducible miR-34, nuclei and caspase counts, primary screen (AID 1347080;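 active = compounds whose cell count with miR-34 switched on is under 0.7 times the count with it off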). The conditions noted are these: A549 miR-34 inducible, Hoechst nuclei count, 48 h.
[15] abbreviates: measured here: epithelial PC-3E GFP cell survival.
Setting [16] is: measured here: mesenchymal TEM4-18 mCherry cell survival.
Where [17] appears, read: MELAS cybrid survival, CellTiter-Glo 48 h, stronger effect = higher value.
Where [18] appears, read: Rieske KO mouse fibroblast survival, CellTiter-Glo 72 h.
Where [19] appears, read: stronger effect = lower value, cell number ratio, induced over uninduced.
Where [20] appears, read: measured here: relative caspase fold change +Dox/-Dox.
The mark [21] stands for this setting: measured here: total cells with miR-34 induction, stronger effect = lower value.
Setting [22] is: measured here: total cells without miR-34 induction.

As a reminder, the viability is a read-out of living cells in per cent, often relative to untreated cells.

“And” between values parts separate entries of the source, which are not always exact repeats. Identical values can stand only once. The source made the active and inactive calls.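 The calls were made as follows, unless noted: active = mean z-score across replicates of 1.96 or higher in either the MELAS or the Rieske mutant cell line; inactive = the rest.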

Chain of NAD(+) hydrolase SARM1 (Homo sapiens) (Q6SZW1 whole entry, looked up): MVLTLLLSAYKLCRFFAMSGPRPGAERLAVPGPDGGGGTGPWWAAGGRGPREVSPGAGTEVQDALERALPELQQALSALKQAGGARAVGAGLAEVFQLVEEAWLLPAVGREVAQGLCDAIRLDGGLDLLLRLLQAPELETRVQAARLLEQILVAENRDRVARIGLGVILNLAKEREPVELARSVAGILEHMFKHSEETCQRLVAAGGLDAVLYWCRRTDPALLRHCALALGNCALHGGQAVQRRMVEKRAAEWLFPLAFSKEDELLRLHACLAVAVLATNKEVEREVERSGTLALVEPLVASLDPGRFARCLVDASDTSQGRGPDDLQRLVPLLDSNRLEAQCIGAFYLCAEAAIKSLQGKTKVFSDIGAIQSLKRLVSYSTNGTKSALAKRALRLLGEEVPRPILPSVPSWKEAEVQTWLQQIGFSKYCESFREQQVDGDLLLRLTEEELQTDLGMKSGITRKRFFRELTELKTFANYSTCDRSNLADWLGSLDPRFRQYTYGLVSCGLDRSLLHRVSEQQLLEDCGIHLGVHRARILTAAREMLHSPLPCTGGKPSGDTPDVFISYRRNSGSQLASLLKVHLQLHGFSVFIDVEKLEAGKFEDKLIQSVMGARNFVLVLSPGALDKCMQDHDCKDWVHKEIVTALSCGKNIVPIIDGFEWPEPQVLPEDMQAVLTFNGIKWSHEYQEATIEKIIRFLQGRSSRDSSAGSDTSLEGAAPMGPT

With `NC(N)=NC(N)=NCCc1ccccc1`, the survival in test [1] is 15 (inactive). Also, the parasite load remaining in test [2] was -0.135% (inactive) and 69.8% (inactive) and 0.98% (inactive). For the same molecule, the viability in test [2] was 41.9% and 91.2% and 89.5%. Further, the nuclear beta-catenin stimulation in test [3] (at 10 µM) is 0% (inactive); in [3] (stimulation, at 2 µM), 1.1%. Further, the insulin secretion stimulation in test [4] was -0.2% (inactive). Also, the viability decrease in test [5] is 27.4% (inactive). For the same molecule, the tube area decrease in [6] was 27.6% (inactive). Moreover, the GLP1 secretion stimulation in test [7] was -0.4% (inactive). The inhibition of viability in test [8] is 9.6% (inactive). For the same molecule, the viability decrease (inhibition) in test [9] is 70.3% (active); in test [10] it was 9.45% (inactive). In addition, in test [11], the red/green cell ratio (normalised) is 0.86 (inactive). Also, the results for the normalised cell number in [11] (setting [15]) and in test [11] (setting [16]) were 1.06 and 0.91, respectively. The z-score is -0.896 (inactive) and -0.373 (inactive) and -0.362 (inactive) in [12] (setting [17]); -0.647 and 0.306 and -0.384 in test [12] (setting [18]). In addition, the remaining NAD in [13] is 10 nM (inactive).

For the molecule `O=[N+]([O-])c1ccc(O)c2ncccc12`, the nuclear beta-catenin stimulation in [3] (at 10 µM) was 45.6% (active); in test [3] (stimulation, at 2 µM), 1.9%. Moreover, the insulin secretion stimulation in test [4] was -1.1% (inactive). The viability decrease in [5] is 95.8% (active). In addition, the tube area decrease in test [6] is 102% (active). Also, the GLP1 secretion stimulation in test [7] is -11.4% (inactive). The inhibition of viability in [8] is 76.5% (active). The viability decrease (inhibition) in test [9] is 112% (active); in test [10] it was 80.7% (active). The red/green cell ratio (normalised) in [11] is 0.89 (inactive). In addition, the normalised cell number in test [11] (setting [15]) was 1.07; in test [11] (setting [16]) it was 0.95. For the same molecule, the fold change in test [14] (setting [19]) is 0.979 (inactive); in test [14] (setting [20]) it was 0.972. Besides, the cell count in [14] (setting [21]) was found to be 2410; in test [14] (setting [22]), 2460. In test [13], the remaining NAD is 10 nM (inactive).

On to `Cn1c(=O)c2c(ncn2CC2OCCO2)n(C)c1=O`, for which, in [2], the parasite load remaining was 22.8% (inactive). Moreover, in [2], the viability was 112%. The nuclear beta-catenin stimulation is 2.7% (inactive) in [3] (at 10 µM) and 1.1% in test [3] (stimulation, at 2 µM). For the same molecule, in test [4], the insulin secretion stimulation is -2.4% (inactive). Further, the viability decrease in test [5] is -0.95% (inactive). Also, in test [6], the tube area decrease was -3.4% (inactive). The GLP1 secretion stimulation in test [7] was -1.2% (inactive). Moreover, the inhibition of viability in [8] was 16.1% (inactive). For the same molecule, the results for the viability decrease (inhibition) in test [9] and in test [10] were 46.8% (inactive) and 11.7% (inactive), respectively. Besides, the red/green cell ratio (normalised) in test [11] is 0.85 (inactive). For the same molecule, the normalised cell number in test [11] (setting [15]) was 1.16; in [11] (setting [16]), 0.98. The fold change is 0.901 (inactive) and 0.895 (inactive) in test [14] (setting [19]); 0.475 and 1.33 in [14] (setting [20]). Further, the cell count in [14] (setting [21]) was 8400 and 9760; in [14] (setting [22]) it was 9320 and 10900. Besides, the z-score in test [12] (setting [17]) is -0.299 (inactive) and -0.511 (inactive) and 0.326 (inactive); in test [12] (setting [18]), -0.174 and -0.641 and -0.268. In test [13], the remaining NAD is 10 nM (inactive).

As to `Clc1ccc(C(Cn2ccnc2)OCc2ccsc2Cl)c(Cl)c1` (configuration not stated), the parasite load remaining in [2] was 37.3% (inactive) and 6.58% (inactive). Besides, in test [2], the viability is 97.8% and 62%. Further, the nuclear beta-catenin stimulation in [3] (at 10 µM) is 4.5% (inactive); in test [3] (stimulation, at 2 µM), 0.7%. The insulin secretion stimulation in [4] was 0.9% (inactive). Besides, in test [5], the viability decrease is 100% (active). Moreover, the tube area decrease in test [6] is 110% (active). For the same molecule, the GLP1 secretion stimulation in test [7] was 10.8% (inactive). The inhibition of viability in test [8] is 100% (active). The viability decrease (inhibition) is 123% (active) in test [9] and 103% (active) in test [10]. Moreover, the red/green cell ratio (normalised) in test [11] is 1.15 (inactive). Further, the normalised cell number in test [11] (setting [15]) worked out at 0.85; in test [11] (setting [16]) it was 0.97. In addition, the fold change was 0.919 (inactive) and 0.86 (inactive) and 0.892 (inactive) in test [14] (setting [19]); 0.876 and 3.84 and 1.06 in [14] (setting [20]). Besides, the cell count is 7290 and 10300 and 7120 in test [14] (setting [21]); 7930 and 12000 and 7980 in test [14] (setting [22]). Also, the z-score was -0.0566 (inactive) and 0.885 (inactive) and 0.0763 (inactive) in test [12] (setting [17]); -0.152 and 0.306 and -0.538 in test [12] (setting [18]). The remaining NAD in test [13] is 10 nM (inactive).
